{
  "source": "the supplement of paper PMC8728848",
  "binders": {"B1": {"name": "CD72 ectodomain (Homo sapiens), P21854 (protein)", "chain": "RYLQVSQQLQQTNRVLEVTNSSLRQQLRLKITQLGQSAEDLQGSRRELAQSQEALQVEQRAHQAAEGQLQACQADRQKTKETLQSEEQQRRALEQKLSNMENRLKPFFTCGSADTCCPSGWIMHQKSCFYISLTSKNWQESQKQCETLSSKLATFSEIYPQSHSYYFLNSLLPNGGSGNSYWTGLSSNKDWKLTDDTQRTRTYAQSSKCNKVHKTWSWWTLESESCRSSLPYICEMTAFRFPD"}},
  "assay_in_all_cases": "glycan array binding signal (z-score within array); higher = stronger binding",
  "settings_in_all_cases": "glycan notation: IUPAC condensed, linker removed",
  "key": {"[1]": {"target": "Fuc(a1-2)Gal(b1-3)GalNAc(b1-3)Gal(a1-4)Gal(b1-4)Glc", "in_short": "(§1)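 The Consortium for Functional Glycomics database supplied 3228 glycan arrays, of which those lacking an available protein sequence were dropped. The binding signal, a within-array Z-score, was averaged across arrays of the same protein sequence and across linkers. Negative scores can be read as non-binding.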"}, "[2]": {"target": "Fuc(a1-2)Gal(b1-3)GalNAc(b1-4)[Neu5Ac(a2-3)]Gal(b1-4)Glc", "in_short": "as §1"}, "Fuc(a1-2)Gal(b1-3)GlcNAc": {"target": "Fuc(a1-2)Gal(b1-3)GlcNAc", "in_short": "as §1"}, "[3]": {"target": "Fuc(a1-2)Gal(b1-3)[Fuc(a1-4)]GlcNAc(b1-3)[Fuc(a1-3)[Gal(b1-4)]GlcNAc(b1-6)]Gal(b1-4)Glc", "in_short": "as §1"}, "[4]": {"target": "Fuc(a1-2)Gal(b1-4)GlcNAc(b1-3)GalNAc", "in_short": "as §1"}, "[5]": {"target": "Fuc(a1-2)Gal(b1-4)[Fuc(a1-3)]GlcNAc(b1-3)GalNAc", "in_short": "as §1"}, "[6]": {"target": "Fuc(a1-2)[Gal(a1-3)]Gal(b1-3)GlcNAc(b1-2)Man(a1-3)[Fuc(a1-2)[Gal(a1-3)]Gal(b1-3)GlcNAc(b1-2)Man(a1-6)]Man(b1-4)GlcNAc(b1-4)[Fuc(a1-6)]GlcNAc", "in_short": "as §1"}, "[7]": {"target": "Fuc(a1-2)[Gal(a1-3)]Gal(b1-4)Glc", "in_short": "as §1"}, "[8]": {"target": "Fuc(a1-2)[GalNAc(a1-3)]Gal(b1-4)GlcNAc(b1-2)Man(a1-3)[Fuc(a1-2)[GalNAc(a1-3)]Gal(b1-4)GlcNAc(b1-2)Man(a1-6)]Man(b1-4)GlcNAc(b1-4)[Fuc(a1-6)]GlcNAc", "in_short": "as §1"}, "[9]": {"target": "Fuc(a1-3)[Gal(b1-4)]GlcNAc(b1-2)Man(a1-3)[Fuc(a1-3)[Gal(b1-4)]GlcNAc(b1-2)Man(a1-6)]Man(b1-4)GlcNAc(b1-4)[Fuc(a1-6)]GlcNAc", "in_short": "as §1"}, "Gal(a1-2)Gal": {"target": "Gal(a1-2)Gal", "in_short": "as §1"}, "[10]": {"target": "Gal(a1-3)Gal(b1-4)GlcNAc(b1-3)GalNAc", "in_short": "as §1"}, "[11]": {"target": "Gal(a1-3)Gal(b1-4)[Fuc(a1-3)]GlcNAc", "in_short": "as §1"}, "[12]": {"target": "Gal(a1-4)Gal(b1-4)GlcNAc(b1-2)Man(a1-3)[Gal(a1-4)Gal(b1-4)GlcNAc(b1-2)Man(a1-6)]Man(b1-4)GlcNAc(b1-4)GlcNAc", "in_short": "as §1"}, "[13]": {"target": "Gal(b1-3)GalNAc(b1-4)[Neu5Ac(a2-3)]Gal(b1-4)Glc", "in_short": "as §1"}, "[14]": {"target": "Gal(b1-3)GlcNAc(b1-2)Man(a1-3)[Gal(b1-3)GlcNAc(b1-2)Man(a1-6)]Man(b1-4)GlcNAc(b1-4)GlcNAc", "in_short": "as §1"}, "[15]": {"target": "Gal(b1-3)GlcNAc(b1-3)Gal(b1-3)GlcNAc", "in_short": "as §1"}, "[16]": {"target": "Gal(b1-3)GlcNAc(b1-3)Gal(b1-4)[Fuc(a1-3)]GlcNAc(b1-6)[Gal(b1-3)GlcNAc(b1-3)]Gal(b1-4)Glc", "in_short": "as §1"}, "Gal(b1-4)GlcNAc(b1-2)Man": {"target": "Gal(b1-4)GlcNAc(b1-2)Man", "in_short": "as §1"}, "[17]": {"target": "Gal(b1-4)GlcNAc(b1-2)[Gal(b1-4)GlcNAc(b1-4)]Man(a1-3)[Gal(b1-4)GlcNAc(b1-2)[Gal(b1-4)GlcNAc(b1-6)]Man(a1-6)]Man(b1-4)GlcNAc(b1-4)GlcNAc", "in_short": "as §1"}, "[18]": {"target": "Gal(b1-4)GlcNAc(b1-3)Gal(b1-3)GlcNAc", "in_short": "as §1"}, "[19]": {"target": "Gal(b1-4)GlcNAc(b1-3)Gal(b1-4)[Fuc(a1-3)GlcNAc(b1-6)]Gal(b1-4)Glc", "in_short": "as §1"}, "Gal6S(b1-4)Glc": {"target": "Gal6S(b1-4)Glc", "in_short": "as §1"}, "GalNAc(b1-6)GalNAc": {"target": "GalNAc(b1-6)GalNAc", "in_short": "as §1"}, "GlcA(b1-3)Gal": {"target": "GlcA(b1-3)Gal", "in_short": "as §1"}, "[20]": {"target": "GlcNAc(a1-4)Gal(b1-3)GlcNAc", "in_short": "as §1"}, "[21]": {"target": "GlcNAc(a1-4)Gal(b1-4)GlcNAc(b1-3)Gal(b1-4)Glc", "in_short": "as §1"}, "[22]": {"target": "GlcNAc(a1-4)Gal(b1-4)GlcNAc(b1-3)Gal(b1-4)GlcNAc", "in_short": "as §1"}, "[23]": {"target": "GlcNAc(a1-6)Gal(b1-4)GlcNAc", "in_short": "as §1"}, "[24]": {"target": "GlcNAc(b1-2)Man(a1-3)[GlcNAc(b1-2)Man(a1-6)]Man(b1-4)GlcNAc(b1-4)[Fuc(a1-6)]GlcNAc", "in_short": "as §1"}, "[25]": {"target": "GlcNAc(b1-4)GlcNAc(b1-4)GlcNAc", "in_short": "as §1"}, "Kdn(a2-3)Gal(b1-4)GlcNAc": {"target": "Kdn(a2-3)Gal(b1-4)GlcNAc", "in_short": "as §1"}, "[26]": {"target": "Man(a1-2)Man(a1-6)[Man(a1-3)]Man(a1-6)[Man(a1-2)Man(a1-2)Man(a1-3)]Man", "in_short": "as §1"}, "[27]": {"target": "Man(a1-3)[Man(a1-6)]Man(a1-6)[Man(a1-3)]Man(b1-4)GlcNAc(b1-4)GlcNAc", "in_short": "as §1"}, "Man(a1-6)Man": {"target": "Man(a1-6)Man", "in_short": "as §1"}, "Man(b1-4)GlcNAc": {"target": "Man(b1-4)GlcNAc", "in_short": "as §1"}, "[28]": {"target": "Neu5Ac(a2-3)Gal(b1-3)GalNAc(b1-4)[Neu5Ac(a2-3)]Gal(b1-4)Glc", "in_short": "as §1"}, "[29]": {"target": "Neu5Ac(a2-3)Gal(b1-4)GlcNAc(b1-2)Man(a1-3)[Neu5Ac(a2-6)Gal(b1-4)GlcNAc(b1-2)Man(a1-6)]Man(b1-4)GlcNAc(b1-4)GlcNAc", "in_short": "as §1"}, "[30]": {"target": "Neu5Ac(a2-3)Gal(b1-4)GlcNAc(b1-3)Gal(b1-3)GlcNAc", "in_short": "as §1"}, "[31]": {"target": "Neu5Ac(a2-3)Gal(b1-4)[Fuc(a1-3)]GlcNAc(b1-3)Gal(b1-4)[Fuc(a1-3)]GlcNAc(b1-3)Gal(b1-4)[Fuc(a1-3)]GlcNAc", "in_short": "as §1"}, "[32]": {"target": "Neu5Ac(a2-6)Gal(b1-4)GlcNAc(b1-3)Gal(b1-4)GlcNAc(b1-3)Gal(b1-4)GlcNAc", "in_short": "as §1"}},
  "note": "The sample as a whole holds a higher share of the strongest signals than the screen did.",
  "data": [
    {"binder": "B1", "values": [
      {"measurement": "glycan array binding signal (z-score)", "setting": "[1]", "result": -0.867},
      {"measurement": "glycan array binding signal (z-score)", "setting": "[2]", "result": 0.01},
      {"measurement": "glycan array binding signal (z-score)", "setting": "Fuc(a1-2)Gal(b1-3)GlcNAc", "result": 1.12},
      {"measurement": "glycan array binding signal (z-score)", "setting": "[3]", "result": -0.186},
      {"measurement": "glycan array binding signal (z-score)", "setting": "[4]", "result": 1.08},
      {"measurement": "glycan array binding signal (z-score)", "setting": "[5]", "result": 5.72},
      {"measurement": "glycan array binding signal (z-score)", "setting": "[6]", "result": 2.7},
      {"measurement": "glycan array binding signal (z-score)", "setting": "[7]", "result": 0.3},
      {"measurement": "glycan array binding signal (z-score)", "setting": "[8]", "result": 0.886},
      {"measurement": "glycan array binding signal (z-score)", "setting": "[9]", "result": 0.575},
      {"measurement": "glycan array binding signal (z-score)", "setting": "Gal(a1-2)Gal", "result": 0.56},
      {"measurement": "glycan array binding signal (z-score)", "setting": "[10]", "result": -1.69},
      {"measurement": "glycan array binding signal (z-score)", "setting": "[11]", "result": 1.45},
      {"measurement": "glycan array binding signal (z-score)", "setting": "[12]", "result": 0.8},
      {"measurement": "glycan array binding signal (z-score)", "setting": "[13]", "result": 1.16},
      {"measurement": "glycan array binding signal (z-score)", "setting": "[14]", "result": 1.6},
      {"measurement": "glycan array binding signal (z-score)", "setting": "[15]", "result": -0.958},
      {"measurement": "glycan array binding signal (z-score)", "setting": "[16]", "result": 2.26},
      {"measurement": "glycan array binding signal (z-score)", "setting": "Gal(b1-4)GlcNAc(b1-2)Man", "result": 0.51},
      {"measurement": "glycan array binding signal (z-score)", "setting": "[17]", "result": -0.561},
      {"measurement": "glycan array binding signal (z-score)", "setting": "[18]", "result": -0.795},
      {"measurement": "glycan array binding signal (z-score)", "setting": "[19]", "result": -0.359},
      {"measurement": "glycan array binding signal (z-score)", "setting": "Gal6S(b1-4)Glc", "result": -0.925},
      {"measurement": "glycan array binding signal (z-score)", "setting": "GalNAc(b1-6)GalNAc", "result": -0.435},
      {"measurement": "glycan array binding signal (z-score)", "setting": "GlcA(b1-3)Gal", "result": 2.21},
      {"measurement": "glycan array binding signal (z-score)", "setting": "[20]", "result": -1.11},
      {"measurement": "glycan array binding signal (z-score)", "setting": "[21]", "result": 0.006},
      {"measurement": "glycan array binding signal (z-score)", "setting": "[22]", "result": 4.25},
      {"measurement": "glycan array binding signal (z-score)", "setting": "[23]", "result": 4.24},
      {"measurement": "glycan array binding signal (z-score)", "setting": "[24]", "result": 2.59},
      {"measurement": "glycan array binding signal (z-score)", "setting": "[25]", "result": 0.82},
      {"measurement": "glycan array binding signal (z-score)", "setting": "Kdn(a2-3)Gal(b1-4)GlcNAc", "result": 0.726},
      {"measurement": "glycan array binding signal (z-score)", "setting": "[26]", "result": -0.32},
      {"measurement": "glycan array binding signal (z-score)", "setting": "[27]", "result": 0.977},
      {"measurement": "glycan array binding signal (z-score)", "setting": "Man(a1-6)Man", "result": -0.096},
      {"measurement": "glycan array binding signal (z-score)", "setting": "Man(b1-4)GlcNAc", "result": 2.32},
      {"measurement": "glycan array binding signal (z-score)", "setting": "[28]", "result": -0.087},
      {"measurement": "glycan array binding signal (z-score)", "setting": "[29]", "result": 0.127},
      {"measurement": "glycan array binding signal (z-score)", "setting": "[30]", "result": 1.03},
      {"measurement": "glycan array binding signal (z-score)", "setting": "[31]", "result": 1.73},
      {"measurement": "glycan array binding signal (z-score)", "setting": "[32]", "result": 0.371}
    ]}
  ]
}
